Among all 640,000 compounds or so, about 9,300 (1.5%) were called active. No stated cut-off is given here; in the data, active means inhibition above about 32%; inactive means the rest. Shown is part of a subset that was picked to be rich in actives.
test: TEAD-YAP interaction inhibition, primary screen, TEAD-YAP interaction inhibitor project, luminescence, HEK-TIYL cells (AID 1259422); settings: TEAD-Gal4/YAP UAS-luciferase luminescence, at 9.12 µM, stronger effect = higher value;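 further: 0% = median of test compound wells and 100% = reference inhibitor wells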

SMILES | inhibition
Cc1ccc(Nc2nnc(-c3cc4ccc(O)cc4oc3=O)s2)cc1 | 8.37% (inactive)
O=C(Nc1ccc2ccccc2c1)c1ccc2c(c1)C(=O)N(N1C(=O)c3ccccc3C1=O)C2=O | 2.19% (inactive)
COc1cc(C(=O)Nc2cccc(-c3cn4ccc(C)cc4n3)c2)cc(OC)c1OC | -17.7% (inactive)
Cc1ccc(Nc2nnc(-c3ccc(C(=O)N(C)C)cc3)c3ccccc23)cc1 | -11.2% (inactive)
O=C(COc1ccc([N+](=O)[O-])cc1)Nc1ccc2oc(-c3cccc(F)c3)nc2c1 | -7.11% (inactive)
OCCCNc1ccc2ncc(-c3ccc(N4CCOCC4)cc3)n2n1 | 19.8% (inactive)
CCOC(=O)c1c(NC(=O)CN2CCCC2)sc(C)c1-c1ccccc1 | 4.43% (inactive)
CCn1c(SCC(=O)Nc2nc3ccc(OC)cc3s2)nc2cccnc21 | 3.19% (inactive)
CCN(CC)C1CCN(C(=O)c2cc(COc3ccc4ncccc4c3)on2)C1 (configuration not stated) | 14.7% (inactive)
CC(=O)NC1C(Oc2ccc(C)cc2C)OC(COC(C)=O)C(OC(C)=O)C1OC(C)=O (configuration not stated) | 0.55% (inactive)
CCN1CCSc2ccc(C(=O)NCCCOC)cc21 | 0.64% (inactive)
Cc1ccc(NC(=O)c2ccc(C#N)cc2)c(C(=O)c2ccccc2)c1 | 4.87% (inactive)
CC(C)(C)c1ccc(C(=O)NNC(=O)C(=O)NCc2ccccc2)cc1 | -5.07% (inactive)
COc1ccc(/C=N/NC(=O)CN(C)c2ccccc2)cc1OC | -17.2% (inactive)
CN(C)c1nc(N)nc(CSc2ccccn2)n1 | -4.14% (inactive)
CC(=O)Nc1ccc(Nc2ncnc3nc(-c4c(C)noc4C)[nH]c23)cc1 | -7.16% (inactive)
O=C1CCCN1CCCNc1nc(Nc2ccc(-n3ccnc3)cc2)nc2c1ncn2CCN1CCCC1=O | 4.85% (inactive)
Cc1ccsc1/C=N/NS(=O)(=O)c1ccc(Br)cc1 | -2.4% (inactive)
CN1CCN(C(=O)c2cc(-c3cccs3)n(CC(=O)N3CCC(O)CC3)n2)CC1 | -2.96% (inactive)
COc1cc(C(=O)Nc2ccc3nc(N4CCN(c5ncccn5)CC4)cc(C)c3c2)cc(OC)c1OC | 22.2% (inactive)
COc1ccc(OC)c(/C=N/NC(=O)COc2ccc(Br)cc2)c1 | -1.77% (inactive)
O=C(NNc1nc(-c2cc3ccccc3oc2=O)cs1)c1ccccc1 | -15% (inactive)
Oc1ccc(Cl)cc1C1=Nc2ccccc2N=C(c2cccc(F)c2)C1 | -24.4% (inactive)

SMILES | inhibition
CCCNc1ccc2ncc(-c3ccco3)n2n1 | 3.49% (inactive)
CCN(CC)C(=O)C1CCCN(c2nc(Nc3ccc(NC(C)=O)cc3)c3ncn(-c4ccsc4)c3n2)C1 (configuration not stated) | 24.3% (inactive)
O=S(=O)(c1ccc(Br)c2ccccc12)N1CCN(Cc2ccccc2)CC1 | 14.9% (inactive)
Cc1ccc(NC2=C(Cl)C(=O)OC2OC(=O)c2ccccc2Br)cc1 (configuration not stated) | 9.63% (inactive)
NS(=O)(=O)c1ccc(C(=O)OCc2cccc(Cl)c2Cl)cc1 | 8.02% (inactive)
O=C(Nc1ccc(Oc2ccc3ccccc3c2Cl)c(Cl)c1)c1cc2cc(Cl)ccc2oc1=O | 5.28% (inactive)
COc1cccc(CNC(=O)c2[nH]c3cc(-c4cn[nH]c4)ccc3c2CN(C)Cc2ccccc2)c1 | -12.2% (inactive)
C=CC(=O)Nc1ccc(OC)cc1OC | 43.2% (active)
COC(=O)N/N=C\c1ccc(-c2cccc(Cl)c2)o1 | -22.7% (inactive)
CC(C)(C)c1ccc(C(=O)NNC(=O)c2ccccn2)cc1 | 41.6% (active)
Cc1nc(NC(=O)/C=C/c2cccc([N+](=O)[O-])c2)sc1C(=O)N(C)C | -12.3% (inactive)
Cc1c(C(=O)Nc2ccc(F)cc2F)sc2ncnc(N3CCc4ccccc4C3)c12 | 12.9% (inactive)
O=C(N/N=C/c1ccc([N+](=O)[O-])o1)c1cccc(F)c1 | -23.7% (inactive)
COc1ccc(S(=O)(=O)N2CCCc3ccccc32)cc1Cl | 36.9% (active)
O=C1C2CC=CCC2C(=O)N1c1ccc(N2C(=O)C3CC=CCC3C2=O)c(Cl)c1 (configuration not stated) | 9.86% (inactive)
Cc1nc2ccccn2c1C(=O)NCc1ccc(Oc2ccccc2)cc1 | 62.4% (active)
CC(C)N(C(=O)NCCC(=O)c1ccc(F)cc1)C(C)C | -1.1% (inactive)
CCCNC1=C(c2ccc(OC)cc2)C(=O)c2ccccc21 | -14.6% (inactive)
Cc1cnc(CNc2cc(-c3cncc(-c4ccc(F)cc4)c3)nc(C)n2)cn1 | 33% (active)
Cn1ncc(I)c1C(=O)N1CCc2ccccc2C1 | -9.15% (inactive)
COc1ccc(Cn2c(SCC(=O)NCCc3ccc(OC)c(OC)c3)nc3ccsc3c2=O)cc1 | 11.1% (inactive)
C[C@@H]1CN(C(=O)C2CC23CCN(Cc2coc4ccccc4c2=O)CC3)C[C@H](C)O1 (some centres not stated) | -6.72% (inactive)
CCc1ccc(NC(=O)c2ncn[nH]2)cc1 | 47.9% (active)

SMILES | inhibition
COc1ccc(-c2csc(=Nc3ccccc3)n2C)cc1 | -28.4% (inactive)
COc1ccc(NC(=O)CN(c2cc(C(F)(F)F)ccc2Cl)S(=O)(=O)c2ccccc2)cc1 | 56.2% (active)
COc1ccc(CCNc2nc(Nc3ccc(-n4ccnc4)cc3)nc3c2ncn3-c2ccsc2)cc1 | 65.1% (active)
O=C1C(=O)N(CCCn2ccnc2)C(c2ccc(Cl)cc2)/C1=C(/O)c1ccccc1 (configuration not stated) | 7.39% (inactive)
Brc1ccc(N=c2oc3ccccc3cc2-c2nc3ccccc3[nH]2)cc1 | -86.1% (inactive)
CC(=O)c1ccc(OC(=O)c2ccccc2Cl)cc1 | 7.46% (inactive)
CCN(CC)c1ccc2cc(-c3csc(-c4nc(-c5cc6ccc(N(CC)CC)cc6oc5=O)cs4)n3)c(=O)oc2c1 | 4.64% (inactive)
CN(C)c1cccc(C(=O)N2CCN(c3cccc(Cl)c3)CC2)c1 | 32.4% (active)
CSc1ncc(Cl)c(C(=O)N2CCN(c3cccc(Cl)c3)CC2)n1 | 39% (active)
Oc1c(C(Nc2ccccn2)c2ccc(OC(F)F)cc2)ccc2cccnc12 (configuration not stated) | 70.2% (active)
c1ccc(Cn2cc(-c3cnn4c(NCCc5cccnc5)ccnc34)cn2)cc1 | -23.6% (inactive)
CCC(C(=O)NC(C)C)n1nc(C)c2sc3ccccc3c2c1=O (configuration not stated) | 4.5% (inactive)
CC(C)NC(=O)Cn1nc2n(CC(=O)NC3CCCCC3C)c3ccccc3n2c1=O (configuration not stated) | 1.58% (inactive)
COc1ccccc1-c1cc(C(F)(F)F)nc(S(=O)(=O)CCCC(=O)Nc2sc(C(N)=O)c(C)c2C(=O)OC(C)C)n1 | -2.08% (inactive)
CC1CCc2sc(NC(=O)c3ccccc3F)c(C#N)c2C1 (configuration not stated) | -31.8% (inactive)
CC1CCc2sc(NC(=O)Cc3cccc4ccccc34)c(C#N)c2C1 (configuration not stated) | 2.89% (inactive)
c1ccc(-n2cnc(-c3ccnc(Nc4ccc(N5CCOCC5)cc4)c3)n2)cc1 | -7.29% (inactive)
O=C(/C=C/c1ccccn1)c1ccc2c(c1)OCO2 | -21.2% (inactive)
Cn1c(-c2ccc(F)cc2Cl)c(C(=O)O)c2ccccc2c1=O | 5.25% (inactive)
Cc1cc(=O)oc2c(/C=N\NC(=O)c3ccc(Br)cc3)c(O)ccc12 | 5.44% (inactive)
CCOC(=O)c1c(/N=C/c2cccc(OC)c2OC)sc2c1CCN(CC)C2 | 4.12% (inactive)
CN(Cc1cccnc1)C(=O)c1cc(COc2ccc3ncccc3c2)on1 | 40.8% (active)
CCc1cc2c(=O)c(-c3ccc4c(c3)OCCCO4)coc2cc1OC(=O)N1CCOCC1 | -8.61% (inactive)

SMILES | inhibition
COc1ccccc1NC(=O)C1=C(C)Nc2nc3ccccc3n2C1c1cccs1 (configuration not stated) | 46.5% (active)
O=C(CSc1nc2[nH]ncc2c(=O)n1-c1ccccc1)Nc1ccc(Br)cc1F | 8.04% (inactive)
COc1ccc(CC(=O)c2ccc(OC)cc2)cc1 | -37.9% (inactive)
COc1ccc(OC)c(NC(=O)CSc2nc3cc(OC)ccc3cc2C#N)c1 | 6.71% (inactive)
CCn1c(=O)c2ccccc2n2c(SCC(=O)N(C)C3CCCCC3)nnc12 | -7.16% (inactive)
COc1ccc(-c2nc(N)c3[nH]cnc3n2)cc1 | -34% (inactive)
CCc1nc2sc(C(c3ccc(F)cc3)N3CCCC3)c(O)n2n1 (configuration not stated) | -0.93% (inactive)
Cc1ccc(N=C2NC(=O)/C(=C\c3ccc(-c4ccccc4[N+](=O)[O-])o3)S2)c(C)c1 | -2.23% (inactive)
O=C(NCc1ccccc1)c1csc(Nc2ccc(N3CCOCC3)cc2)n1 | 35% (active)
c1ccc(Nc2nccc(Nc3ccc(N4CCOCC4)cc3)n2)cc1 | 16.2% (inactive)
COc1ccccc1NC(CNS(=O)(=O)c1ccc(Cl)cc1)c1ccccc1 (configuration not stated) | -1.96% (inactive)
CCCOc1ccc(/C(O)=C2/C(=O)C(=O)N(CCN3CCOCC3)C2c2ccc(F)cc2)cc1C (configuration not stated) | -9.41% (inactive)
COc1cc(OC)nc(Oc2cccnc2/C=N/Nc2ccccc2[N+](=O)[O-])n1 | -11.9% (inactive)
CC(=O)c1ccc(N2CCN(C(=O)Cn3ncc4c3-c3cc(C)ccc3OC4)CC2)cc1 | -3.87% (inactive)
C=CCN(CC=C)C(=O)/C=C/c1cccc([N+](=O)[O-])c1 | 7.6% (inactive)
CC(C)(C)c1ccc(NC(=O)CSc2cccc[n+]2[O-])cc1 | -49.2% (inactive)
Cc1c(/C=N\Nc2ccc([N+](=O)[O-])cc2)c2ccccc2n1C | 12.8% (inactive)
Cc1cccc(NC(=O)Cn2c(-c3cccs3)noc2=O)c1 | 33.3% (active)
CCN(CC)CCCNCc1ccc(F)cc1Cl | -3.24% (inactive)
CNC(=O)c1cc(F)ccc1Nc1cc(Nc2ccc3nc[nH]c3c2)ncc1C(F)(F)F | -9.89% (inactive)
CC(C)C(=O)Nc1ccc(-c2nc3ccccc3o2)cc1 | 44.5% (active)
N#Cc1ccc(C(=O)OCC(=O)Nc2ccc3c(c2)C(=O)c2ccccc2C3=O)cc1 | -21.3% (inactive)
Cc1ccc(N(CC(=O)O)C2SC(=O)N(c3ccccc3)C2=O)cc1 (configuration not stated) | -28.6% (inactive)

Source: PubChem BioAssay AID1259422 (The Scripps Research Institute Molecular Screening Center, 2018)
